# The sample as a whole holds a higher share of hits than the screen did.
# Methyltransferases – Primary Screen for Target Class Profiling of Small Molecule Inhibitors of Methyltransferases | purified enzyme, MTase-Glo SAH luminescence; stronger effect = lower value | calls only at 40 µM | 3.9% of 25,000 active | AID 1745853, 2022; call rule not given here
#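 Each enzyme was reacted with SAM and its substrate, with compounds tested once at 40 uM; SAH formed was read by MTase-Glo luminescence.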
# MTase-Glo counter – Counterscreen for Target Class Profiling of Small Molecule Inhibitors of Methyltransferases. 6% of 180 active. shares compounds with Methyltransferases. MTase-Glo coupled enzymes, SAH conversion luminescence, no MTase. Potency, µM (top dose mostly 57.3 µM), usual class: inhibitors; active means well fitted inhibition curve with a large enough effect
# Calls only; n = inactive; + = active, no number.
SMILES,Methyltransferases,others
CCC(C)N1CCN(C(=O)Cn2c(=O)oc3cc(S(=O)(=O)NCc4ccccc4)ccc32)CC1 (stereo not drawn),n,
CN1C(=O)c2cc(C(=O)NCCC3=CCCCC3)nn2CC1(C)C(=O)NC1CCCCCC1 (stereo not drawn),n,
Cc1ccc(Cn2c(=O)c3ccccc3n3c(=O)n(CC(=O)Nc4cccc(F)c4)nc23)cc1,n,
COC(=O)c1cc(OC)cc(OC)c1C(=O)c1c(OC)cc2c(c1O)C1CCCC(C)(O2)O1 (stereo not drawn),n,
COc1ncccc1-c1nccn2c(C3CN(Cc4ccccc4O)C3)ncc12,+,MTase-Glo counter=n
O=C(Nc1ccccc1C(F)(F)F)N1CCCC(Cn2cnc3cccnc32)C1 (stereo not drawn),n,
COc1cccc(CN2C(=O)c3ccc(-c4ccccc4)n3CC2(C)C(=O)NC2CCCC2)c1 (stereo not drawn),n,
COc1ccc(C(=O)N2CC[C@H](c3nnc(-c4ccccc4)o3)C2)cc1,n,
CC(C)CCNC(=O)C1(C)Cn2nc(C(=O)NCCc3cccs3)cc2C(=O)N1C (stereo not drawn),n,
COc1cccc(CN2C(=O)c3nc4ccccc4n3CC2(C)C(=O)NCc2ccccc2)c1 (stereo not drawn),n,
O=C(Cn1c(=O)oc2cc(S(=O)(=O)N3CCCC3)ccc21)NCCc1ccc(Cl)cc1,n,
CCC(C)NC(=O)c1ccc2c(=O)n(C(C)C)c3nn(Cc4ccc(C)cc4)c(=O)n3c2c1 (stereo not drawn),n,
CCN(CC)c1cc(CCC(=O)N2CCN(c3cccc(OC)c3)CC2)ccn1,+,MTase-Glo counter=n
Cn1nccc1-c1cc2c(cn1)CN(Cc1ccncc1)CCN2,+,MTase-Glo counter=n
CCCN1C(=O)c2cc(C(=O)NCCOC)nn2CC1(C)C(=O)NC1CCCC1 (stereo not drawn),n,
CC(=O)O[C@H]1[C@H](O)C[C@@]2(C)C(CC[C@]3(C)C2CC=C2C4CC(C)(C)CC[C@]4(C(=O)O)CC[C@]23C)C1(C)C (stereo partly drawn),n,
O=C(N[C@H](C1CCNCC1)C1CC(O)C1)c1ccc2nccnc2c1 (stereo partly drawn),+,MTase-Glo counter=n
COc1ccc(-c2n[nH]n3c2nc(=O)c2ccc(C(=O)NC4CCCCC4)cc23)cc1,n,
CCOC(=O)c1cc2n(n1)CC(C)(C(=O)NCCOC)N(c1cc(C)cc(C)c1)C2=O (stereo not drawn),n,
CC(C)CCn1c(=O)c2ccc(C(=O)NCC(C)C)cc2n2c(=O)n(CC(N)=O)nc12,n,
NCC1CCN(c2nccc(-c3ccc4ccccc4c3)n2)CC1,n,
Cc1ccc(N2C(=O)c3cc(-c4cccs4)nn3CC2(C)C(=O)NC2CCCCC2)cc1 (stereo not drawn),n,
COc1cccc(CNC(=O)C(C)n2ccc3cc(S(=O)(=O)N4CCCC4)ccc32)c1OC (stereo not drawn),n,
CC(C)OCCCNC(=O)C1c2c(n(C)c3ccccc23)SCC(=O)N1Cc1cccs1 (stereo not drawn),n,
COc1ccc(N2CCN(C(=O)c3cccc(Nc4nc5ccccc5n5nnnc45)c3)CC2)cc1,n,
SMILES,Methyltransferases,others
COc1cccc(-c2ccc(C(=O)N3CCC(NC(=O)c4ccc(C(F)(F)F)cc4)CC3)cc2)c1,n,
CCCn1c(=O)c2cc(F)ccc2n2c(SCC(=O)NC(C)CC)nnc12 (stereo not drawn),n,
Cn1cc2c3c(cccc31)CN(C(=O)c1ccccc1F)CC2,+,MTase-Glo counter=n
Cn1c(=O)c2ccc(C(=O)NC3CCCC3)cc2n2c(=O)n(CC(=O)NCc3ccc(Cl)cc3)nc12,n,
Cc1ccccc1CNC(=O)C1(C)Cc2ccccc2C(=O)N1Cc1cccc(Cl)c1 (stereo not drawn),n,
Cc1ccc2c(c1)c(-n1cccc1)c1n2CC(C)(C(=O)NC2CCC(C)CC2)N(Cc2ccccc2Cl)C1=O (stereo not drawn),n,
COc1ncccc1-c1n[nH]c2c1CC(=O)N(Cc1ccccc1)C2,n,
COCCCNC(=O)Cn1ccc2cc(S(=O)(=O)N3CCCCC3)ccc21,n,
O=C(Nc1ccc2c(N3CCOCC3)ncnc2c1)c1cccc(Cl)c1,+,MTase-Glo counter=n
O=C(Cc1ccc(-c2ccccc2)cc1)NC1CCC1,n,
Cc1ccc(NC(=O)N2Cc3c(sc4c3CCCC4)-n3cccc3C2c2ccc(F)cc2)cc1 (stereo not drawn),n,
Cn1c(=O)c2ccc(C(=O)NC3CCCCC3)cc2n2c(=O)n(Cc3ccccc3)nc12,n,
CC1(C(=O)NC2CCCCCCC2)Cn2c(cc3occc32)C(=O)N1Cc1ccc(F)cc1 (stereo not drawn),n,
COc1cccc(Cn2nc3n(CC(C)C)c(=O)c4ccc(C(=O)NC5CCCCC5)cc4n3c2=O)c1,n,
COc1cccc(CN2CCCC3(CNc4ccccc4[S+](=O)([O-])N3)C2)c1 (stereo not drawn),+,MTase-Glo counter=n
Cc1ccc(C(=O)Cn2nc3n(C(C)C)c(=O)c4ccc(C(=O)NC5CCCC5)cc4n3c2=O)cc1,n,
COc1cccc(-c2ccccc2NC(=O)C2CCN(CC=C(C)C)CC2)c1,+,MTase-Glo counter=n

# Screening results as filed in PubChem.
